Experiment [1] addresses T1, Ephrin type-A receptor 3 (Homo sapiens) (UniProt P29320).
T1 sequence (whole entry): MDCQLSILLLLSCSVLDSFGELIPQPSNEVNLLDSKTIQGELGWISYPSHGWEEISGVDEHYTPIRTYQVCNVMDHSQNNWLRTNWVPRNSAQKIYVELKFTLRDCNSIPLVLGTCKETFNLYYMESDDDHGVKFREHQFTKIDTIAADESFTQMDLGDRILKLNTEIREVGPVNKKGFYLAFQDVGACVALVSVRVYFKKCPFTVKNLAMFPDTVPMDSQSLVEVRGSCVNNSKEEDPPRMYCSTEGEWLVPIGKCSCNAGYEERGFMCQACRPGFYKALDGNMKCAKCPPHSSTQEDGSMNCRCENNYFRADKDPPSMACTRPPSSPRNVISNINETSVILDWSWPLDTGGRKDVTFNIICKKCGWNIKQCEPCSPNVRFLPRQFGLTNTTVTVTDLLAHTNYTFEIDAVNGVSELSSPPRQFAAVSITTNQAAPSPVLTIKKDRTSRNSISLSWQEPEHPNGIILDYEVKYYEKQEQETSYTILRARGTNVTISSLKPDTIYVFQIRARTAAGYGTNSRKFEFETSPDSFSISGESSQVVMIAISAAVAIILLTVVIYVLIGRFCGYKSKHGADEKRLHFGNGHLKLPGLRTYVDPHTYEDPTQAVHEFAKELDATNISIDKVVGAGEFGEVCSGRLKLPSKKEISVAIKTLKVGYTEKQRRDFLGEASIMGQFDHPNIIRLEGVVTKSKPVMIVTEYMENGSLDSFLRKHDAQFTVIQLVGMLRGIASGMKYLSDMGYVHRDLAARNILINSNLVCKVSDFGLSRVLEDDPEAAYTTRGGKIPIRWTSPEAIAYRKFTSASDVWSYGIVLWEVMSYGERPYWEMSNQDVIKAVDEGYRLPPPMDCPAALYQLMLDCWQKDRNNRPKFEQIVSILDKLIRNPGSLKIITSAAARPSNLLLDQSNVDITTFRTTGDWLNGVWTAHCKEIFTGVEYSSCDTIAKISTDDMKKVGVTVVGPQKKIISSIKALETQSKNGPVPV
The following applies: at 10 µM.

Experiment [2] concerns the target Ephrin type-A receptor 4 (Homo sapiens) (UniProt P54764). The following applies: at 10 µM.
Experiment [3] addresses Ephrin type-A receptor 5 (Homo sapiens) (UniProt P54756). The following applies: at 1 µM.
The target is the same in experiment [4]. The following applies: at 10 µM.
The target in experiment [5] is T2, Ephrin type-A receptor 8 (Homo sapiens) (UniProt P29322).
T2 sequence (whole entry): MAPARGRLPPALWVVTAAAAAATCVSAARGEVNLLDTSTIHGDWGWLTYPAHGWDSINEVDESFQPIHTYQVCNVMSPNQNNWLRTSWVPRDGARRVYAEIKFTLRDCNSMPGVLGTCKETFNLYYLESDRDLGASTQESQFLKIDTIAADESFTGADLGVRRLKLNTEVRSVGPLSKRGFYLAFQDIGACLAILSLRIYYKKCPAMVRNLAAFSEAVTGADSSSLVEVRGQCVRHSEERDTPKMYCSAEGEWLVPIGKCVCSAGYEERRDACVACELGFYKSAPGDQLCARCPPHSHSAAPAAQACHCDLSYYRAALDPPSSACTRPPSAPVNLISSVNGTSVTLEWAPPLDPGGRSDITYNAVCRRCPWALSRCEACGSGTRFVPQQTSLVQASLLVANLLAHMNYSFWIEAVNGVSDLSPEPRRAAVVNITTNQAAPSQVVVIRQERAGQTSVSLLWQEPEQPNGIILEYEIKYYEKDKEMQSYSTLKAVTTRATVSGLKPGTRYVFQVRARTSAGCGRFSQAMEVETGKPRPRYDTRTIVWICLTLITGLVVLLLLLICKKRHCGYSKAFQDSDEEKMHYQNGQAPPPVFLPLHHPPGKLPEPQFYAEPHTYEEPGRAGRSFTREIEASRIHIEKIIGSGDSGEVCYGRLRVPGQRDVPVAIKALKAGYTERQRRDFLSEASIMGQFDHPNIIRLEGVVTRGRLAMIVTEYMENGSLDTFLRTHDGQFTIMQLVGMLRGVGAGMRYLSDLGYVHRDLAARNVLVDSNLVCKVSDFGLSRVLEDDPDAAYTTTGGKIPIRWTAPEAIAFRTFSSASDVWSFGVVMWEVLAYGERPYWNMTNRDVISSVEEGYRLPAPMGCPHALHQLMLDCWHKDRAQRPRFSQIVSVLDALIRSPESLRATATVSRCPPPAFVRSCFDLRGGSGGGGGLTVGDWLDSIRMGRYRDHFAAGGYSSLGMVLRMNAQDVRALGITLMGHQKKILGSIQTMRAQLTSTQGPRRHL
The following applies: at 1 µM.

Experiment [6] addresses T2, Ephrin type-A receptor 8 (Homo sapiens). The following applies: at 10 µM.
In experiment [7] the target is T3, Ephrin type-B receptor 2 (Homo sapiens) (UniProt P29323).
T3 sequence (whole entry): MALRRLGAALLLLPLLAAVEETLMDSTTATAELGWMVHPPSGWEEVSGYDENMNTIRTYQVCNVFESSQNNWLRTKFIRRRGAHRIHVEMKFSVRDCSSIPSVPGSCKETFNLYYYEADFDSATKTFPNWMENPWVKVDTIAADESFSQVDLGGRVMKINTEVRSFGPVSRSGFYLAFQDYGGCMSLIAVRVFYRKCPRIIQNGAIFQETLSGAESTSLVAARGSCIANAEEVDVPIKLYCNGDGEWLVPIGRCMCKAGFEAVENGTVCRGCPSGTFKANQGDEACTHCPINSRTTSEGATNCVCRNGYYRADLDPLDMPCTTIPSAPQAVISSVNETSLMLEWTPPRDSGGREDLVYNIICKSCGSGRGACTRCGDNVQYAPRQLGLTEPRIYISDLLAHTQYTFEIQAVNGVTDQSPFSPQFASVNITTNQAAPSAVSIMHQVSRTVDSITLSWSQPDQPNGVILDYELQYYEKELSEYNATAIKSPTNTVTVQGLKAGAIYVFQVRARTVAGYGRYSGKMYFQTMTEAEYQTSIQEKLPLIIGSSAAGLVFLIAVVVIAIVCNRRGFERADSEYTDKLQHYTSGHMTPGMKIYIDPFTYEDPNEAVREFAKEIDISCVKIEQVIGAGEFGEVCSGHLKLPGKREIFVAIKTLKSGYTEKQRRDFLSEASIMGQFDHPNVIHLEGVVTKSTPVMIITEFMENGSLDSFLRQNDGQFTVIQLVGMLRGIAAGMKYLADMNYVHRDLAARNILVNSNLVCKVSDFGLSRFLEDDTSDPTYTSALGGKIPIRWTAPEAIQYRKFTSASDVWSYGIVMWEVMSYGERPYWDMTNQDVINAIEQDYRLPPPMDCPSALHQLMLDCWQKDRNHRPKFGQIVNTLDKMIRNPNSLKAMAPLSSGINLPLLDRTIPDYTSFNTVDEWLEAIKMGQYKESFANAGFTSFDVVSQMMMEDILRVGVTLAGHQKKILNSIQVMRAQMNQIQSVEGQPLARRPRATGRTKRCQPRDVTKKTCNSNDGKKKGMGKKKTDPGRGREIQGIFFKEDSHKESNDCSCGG
The following applies: at 1 µM.

Experiment [8] deals with T3, Ephrin type-B receptor 2 (Homo sapiens). The following applies: at 10 µM.
The target of experiment [9] is T4, Ephrin type-B receptor 3 (Homo sapiens) (UniProt P54753).
T4 sequence (whole entry): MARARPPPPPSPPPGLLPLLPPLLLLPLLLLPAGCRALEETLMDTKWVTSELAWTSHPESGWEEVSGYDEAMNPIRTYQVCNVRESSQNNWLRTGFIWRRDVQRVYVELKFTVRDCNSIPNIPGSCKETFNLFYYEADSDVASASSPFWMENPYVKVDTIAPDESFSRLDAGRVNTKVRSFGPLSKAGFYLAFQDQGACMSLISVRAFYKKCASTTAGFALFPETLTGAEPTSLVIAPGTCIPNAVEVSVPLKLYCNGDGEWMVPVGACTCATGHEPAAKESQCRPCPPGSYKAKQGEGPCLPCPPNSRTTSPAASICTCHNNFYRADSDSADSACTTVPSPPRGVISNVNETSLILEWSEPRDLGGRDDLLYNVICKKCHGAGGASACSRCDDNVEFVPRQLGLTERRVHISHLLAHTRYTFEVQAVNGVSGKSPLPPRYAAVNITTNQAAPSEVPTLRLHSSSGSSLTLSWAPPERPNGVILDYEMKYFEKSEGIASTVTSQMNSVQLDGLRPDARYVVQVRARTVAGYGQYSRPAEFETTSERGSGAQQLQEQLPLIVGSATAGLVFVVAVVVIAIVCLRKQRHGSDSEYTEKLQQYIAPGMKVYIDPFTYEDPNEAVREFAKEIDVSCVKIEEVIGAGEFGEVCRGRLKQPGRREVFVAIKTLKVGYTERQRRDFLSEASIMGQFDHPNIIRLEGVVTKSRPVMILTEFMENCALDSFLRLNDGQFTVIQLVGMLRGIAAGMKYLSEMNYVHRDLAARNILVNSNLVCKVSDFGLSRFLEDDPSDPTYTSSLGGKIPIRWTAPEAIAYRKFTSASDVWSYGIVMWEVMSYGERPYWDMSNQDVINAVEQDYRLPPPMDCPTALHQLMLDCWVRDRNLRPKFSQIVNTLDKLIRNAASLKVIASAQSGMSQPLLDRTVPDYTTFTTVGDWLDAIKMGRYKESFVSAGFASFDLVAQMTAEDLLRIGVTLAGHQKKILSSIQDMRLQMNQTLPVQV
The following applies: at 1 µM.

Experiment [10] deals with T4, Ephrin type-B receptor 3 (Homo sapiens). The following applies: at 10 µM.
In experiment [11] the target is T5, Ephrin type-B receptor 4 (Homo sapiens) (UniProt P54760).
T5 sequence (whole entry): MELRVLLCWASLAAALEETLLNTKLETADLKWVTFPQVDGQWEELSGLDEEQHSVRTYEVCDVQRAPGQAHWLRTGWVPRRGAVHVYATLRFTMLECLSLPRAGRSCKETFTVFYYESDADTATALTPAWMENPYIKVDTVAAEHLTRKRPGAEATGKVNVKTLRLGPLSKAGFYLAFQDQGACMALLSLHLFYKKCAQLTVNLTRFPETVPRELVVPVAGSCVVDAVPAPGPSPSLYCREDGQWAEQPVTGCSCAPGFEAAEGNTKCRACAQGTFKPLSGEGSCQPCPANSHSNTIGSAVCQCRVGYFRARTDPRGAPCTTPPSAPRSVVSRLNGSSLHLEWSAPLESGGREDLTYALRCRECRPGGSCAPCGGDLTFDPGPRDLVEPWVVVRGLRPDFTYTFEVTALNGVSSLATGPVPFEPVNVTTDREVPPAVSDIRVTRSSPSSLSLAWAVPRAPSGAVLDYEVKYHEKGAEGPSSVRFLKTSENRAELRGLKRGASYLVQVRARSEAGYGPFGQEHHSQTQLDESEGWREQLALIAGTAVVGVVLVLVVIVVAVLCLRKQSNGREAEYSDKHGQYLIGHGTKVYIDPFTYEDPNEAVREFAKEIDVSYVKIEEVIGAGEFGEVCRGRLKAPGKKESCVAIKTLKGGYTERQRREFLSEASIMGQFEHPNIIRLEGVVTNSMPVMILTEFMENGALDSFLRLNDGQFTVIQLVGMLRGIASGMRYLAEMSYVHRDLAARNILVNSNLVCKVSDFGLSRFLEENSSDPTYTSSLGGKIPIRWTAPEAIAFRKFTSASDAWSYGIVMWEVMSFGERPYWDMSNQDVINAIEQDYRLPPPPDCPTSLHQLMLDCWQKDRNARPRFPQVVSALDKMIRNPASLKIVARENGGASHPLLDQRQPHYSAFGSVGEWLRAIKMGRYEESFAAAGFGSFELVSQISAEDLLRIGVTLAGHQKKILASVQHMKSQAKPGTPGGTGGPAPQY
The following applies: at 1 µM.

Experiment [12] has as its target T5, Ephrin type-B receptor 4 (Homo sapiens). The following applies: at 10 µM.
In experiment [13] the target is Receptor tyrosine-protein kinase erbB-4 (Homo sapiens) (UniProt Q15303). The following applies: at 10 µM.
Chain of Receptor tyrosine-protein kinase erbB-4 (Homo sapiens) (Q15303 whole entry): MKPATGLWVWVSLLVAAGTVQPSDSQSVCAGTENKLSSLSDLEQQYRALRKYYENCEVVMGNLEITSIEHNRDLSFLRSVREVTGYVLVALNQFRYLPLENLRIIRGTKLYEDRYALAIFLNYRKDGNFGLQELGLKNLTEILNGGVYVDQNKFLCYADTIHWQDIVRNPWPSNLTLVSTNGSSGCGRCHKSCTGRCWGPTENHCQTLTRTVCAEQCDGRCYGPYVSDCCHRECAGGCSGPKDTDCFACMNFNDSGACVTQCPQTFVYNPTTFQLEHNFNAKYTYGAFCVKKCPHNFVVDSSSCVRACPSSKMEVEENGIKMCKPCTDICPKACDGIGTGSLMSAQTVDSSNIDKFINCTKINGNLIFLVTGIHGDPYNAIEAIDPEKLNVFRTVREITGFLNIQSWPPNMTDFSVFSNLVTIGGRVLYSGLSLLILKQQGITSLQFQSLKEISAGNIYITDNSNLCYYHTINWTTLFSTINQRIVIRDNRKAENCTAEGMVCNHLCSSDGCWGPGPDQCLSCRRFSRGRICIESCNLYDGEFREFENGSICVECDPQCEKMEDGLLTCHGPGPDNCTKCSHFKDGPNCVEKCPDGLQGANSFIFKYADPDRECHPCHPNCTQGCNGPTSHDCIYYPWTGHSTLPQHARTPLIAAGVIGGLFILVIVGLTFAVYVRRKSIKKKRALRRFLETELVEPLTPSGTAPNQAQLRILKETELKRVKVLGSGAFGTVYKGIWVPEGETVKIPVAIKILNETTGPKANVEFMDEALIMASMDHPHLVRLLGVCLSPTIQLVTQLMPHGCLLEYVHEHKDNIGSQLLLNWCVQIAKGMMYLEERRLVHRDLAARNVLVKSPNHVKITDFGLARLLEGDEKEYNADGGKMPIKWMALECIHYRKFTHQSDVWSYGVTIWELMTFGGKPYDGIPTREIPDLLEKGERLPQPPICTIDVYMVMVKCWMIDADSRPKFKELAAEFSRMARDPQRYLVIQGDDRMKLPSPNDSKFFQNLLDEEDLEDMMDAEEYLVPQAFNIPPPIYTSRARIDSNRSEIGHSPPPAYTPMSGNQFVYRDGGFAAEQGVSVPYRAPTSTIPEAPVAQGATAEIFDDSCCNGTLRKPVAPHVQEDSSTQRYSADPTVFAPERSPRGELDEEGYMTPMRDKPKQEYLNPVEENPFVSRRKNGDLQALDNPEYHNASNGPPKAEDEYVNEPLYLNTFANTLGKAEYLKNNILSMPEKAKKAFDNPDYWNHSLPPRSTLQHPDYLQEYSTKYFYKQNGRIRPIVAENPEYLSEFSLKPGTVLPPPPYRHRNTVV
Experiment [14] deals with Focal adhesion kinase 1 (Homo sapiens) (UniProt Q05397). The following applies: at 1 µM.
Chain of Focal adhesion kinase 1 (Homo sapiens) (Q05397 2-1052 limits assumed): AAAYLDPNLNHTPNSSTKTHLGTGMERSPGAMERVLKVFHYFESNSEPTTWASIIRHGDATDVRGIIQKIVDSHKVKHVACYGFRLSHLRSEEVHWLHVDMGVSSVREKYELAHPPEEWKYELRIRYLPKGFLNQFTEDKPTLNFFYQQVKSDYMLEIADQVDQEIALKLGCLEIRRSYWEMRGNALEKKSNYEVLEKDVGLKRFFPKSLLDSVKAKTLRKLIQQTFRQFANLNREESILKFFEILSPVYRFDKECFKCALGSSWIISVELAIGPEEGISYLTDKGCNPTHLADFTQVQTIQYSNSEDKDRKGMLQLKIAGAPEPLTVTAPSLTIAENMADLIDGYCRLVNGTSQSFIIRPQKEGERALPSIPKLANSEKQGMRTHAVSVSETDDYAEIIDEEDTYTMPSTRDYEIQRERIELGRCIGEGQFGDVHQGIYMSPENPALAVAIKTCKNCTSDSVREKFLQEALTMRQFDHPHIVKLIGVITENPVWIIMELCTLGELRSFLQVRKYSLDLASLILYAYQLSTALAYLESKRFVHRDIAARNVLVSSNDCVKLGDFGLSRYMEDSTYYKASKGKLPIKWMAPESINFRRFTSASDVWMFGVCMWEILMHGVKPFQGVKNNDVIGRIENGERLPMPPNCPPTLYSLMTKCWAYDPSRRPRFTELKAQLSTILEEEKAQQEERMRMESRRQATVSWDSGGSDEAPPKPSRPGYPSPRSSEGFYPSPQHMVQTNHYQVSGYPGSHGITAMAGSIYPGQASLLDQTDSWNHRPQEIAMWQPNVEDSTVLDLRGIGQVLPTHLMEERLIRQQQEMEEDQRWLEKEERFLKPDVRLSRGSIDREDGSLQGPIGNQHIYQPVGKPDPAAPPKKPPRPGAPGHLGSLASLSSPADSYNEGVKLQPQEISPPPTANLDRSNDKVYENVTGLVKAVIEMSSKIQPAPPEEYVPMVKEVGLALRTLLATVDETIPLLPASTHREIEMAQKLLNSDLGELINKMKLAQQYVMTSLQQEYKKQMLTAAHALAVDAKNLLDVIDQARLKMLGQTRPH
The target in experiment [15] is T6, Ephrin type-B receptor 1 (Homo sapiens) (UniProt P54762).
T6 sequence (whole entry): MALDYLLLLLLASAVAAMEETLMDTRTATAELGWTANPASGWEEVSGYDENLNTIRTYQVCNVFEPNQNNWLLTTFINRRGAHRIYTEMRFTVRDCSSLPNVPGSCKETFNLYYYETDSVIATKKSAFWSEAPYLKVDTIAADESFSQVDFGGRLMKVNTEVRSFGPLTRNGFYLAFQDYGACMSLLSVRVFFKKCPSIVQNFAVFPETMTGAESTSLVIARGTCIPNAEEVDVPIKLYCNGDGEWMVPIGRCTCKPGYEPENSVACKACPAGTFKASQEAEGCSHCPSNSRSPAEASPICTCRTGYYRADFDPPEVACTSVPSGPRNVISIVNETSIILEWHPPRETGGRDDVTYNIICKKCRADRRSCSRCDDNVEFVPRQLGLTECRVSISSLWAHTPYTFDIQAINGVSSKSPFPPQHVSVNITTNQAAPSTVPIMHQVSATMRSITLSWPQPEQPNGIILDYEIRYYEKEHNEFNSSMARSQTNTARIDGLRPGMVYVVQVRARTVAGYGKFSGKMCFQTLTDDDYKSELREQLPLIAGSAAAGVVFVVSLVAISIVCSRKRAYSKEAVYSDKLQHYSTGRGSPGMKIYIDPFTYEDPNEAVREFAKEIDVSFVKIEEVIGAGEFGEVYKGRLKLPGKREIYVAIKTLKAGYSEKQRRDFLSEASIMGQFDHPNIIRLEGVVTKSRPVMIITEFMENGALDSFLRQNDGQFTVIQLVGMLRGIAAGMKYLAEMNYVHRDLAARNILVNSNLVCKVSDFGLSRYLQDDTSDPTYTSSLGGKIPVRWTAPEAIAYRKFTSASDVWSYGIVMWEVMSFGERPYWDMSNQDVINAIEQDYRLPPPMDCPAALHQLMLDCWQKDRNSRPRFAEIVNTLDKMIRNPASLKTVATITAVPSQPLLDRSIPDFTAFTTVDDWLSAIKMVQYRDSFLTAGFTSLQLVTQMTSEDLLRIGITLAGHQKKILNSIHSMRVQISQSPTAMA
The following applies: at 1 µM.

Chain of Ephrin type-A receptor 5 (Homo sapiens) (P54756 whole entry): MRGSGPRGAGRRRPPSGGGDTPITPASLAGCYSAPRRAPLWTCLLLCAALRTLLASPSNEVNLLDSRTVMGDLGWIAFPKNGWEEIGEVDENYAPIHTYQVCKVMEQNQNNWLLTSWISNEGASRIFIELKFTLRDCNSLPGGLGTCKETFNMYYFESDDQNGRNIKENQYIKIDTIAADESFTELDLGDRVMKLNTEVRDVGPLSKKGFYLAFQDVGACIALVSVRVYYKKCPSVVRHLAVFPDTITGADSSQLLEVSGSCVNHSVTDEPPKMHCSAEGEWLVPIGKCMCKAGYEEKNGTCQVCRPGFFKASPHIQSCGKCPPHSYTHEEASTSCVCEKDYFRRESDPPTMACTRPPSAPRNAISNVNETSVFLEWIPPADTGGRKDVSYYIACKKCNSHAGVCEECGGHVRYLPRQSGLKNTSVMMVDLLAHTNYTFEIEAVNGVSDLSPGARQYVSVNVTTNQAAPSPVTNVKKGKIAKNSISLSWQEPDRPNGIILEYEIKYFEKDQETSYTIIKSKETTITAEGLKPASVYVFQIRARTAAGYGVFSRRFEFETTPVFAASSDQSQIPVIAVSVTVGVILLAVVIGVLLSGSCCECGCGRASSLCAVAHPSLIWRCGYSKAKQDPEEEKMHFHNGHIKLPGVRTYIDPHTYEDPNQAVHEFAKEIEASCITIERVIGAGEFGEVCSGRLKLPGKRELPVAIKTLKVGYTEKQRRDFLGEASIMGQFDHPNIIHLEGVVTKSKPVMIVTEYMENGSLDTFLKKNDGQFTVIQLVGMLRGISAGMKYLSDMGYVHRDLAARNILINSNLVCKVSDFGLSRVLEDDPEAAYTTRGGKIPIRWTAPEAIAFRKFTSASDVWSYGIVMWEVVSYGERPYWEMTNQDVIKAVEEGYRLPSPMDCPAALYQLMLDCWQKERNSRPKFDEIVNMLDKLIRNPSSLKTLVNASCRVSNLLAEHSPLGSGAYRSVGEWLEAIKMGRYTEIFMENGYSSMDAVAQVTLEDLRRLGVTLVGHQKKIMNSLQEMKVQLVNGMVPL
Chain of Ephrin type-A receptor 4 (Homo sapiens) (P54764 whole entry): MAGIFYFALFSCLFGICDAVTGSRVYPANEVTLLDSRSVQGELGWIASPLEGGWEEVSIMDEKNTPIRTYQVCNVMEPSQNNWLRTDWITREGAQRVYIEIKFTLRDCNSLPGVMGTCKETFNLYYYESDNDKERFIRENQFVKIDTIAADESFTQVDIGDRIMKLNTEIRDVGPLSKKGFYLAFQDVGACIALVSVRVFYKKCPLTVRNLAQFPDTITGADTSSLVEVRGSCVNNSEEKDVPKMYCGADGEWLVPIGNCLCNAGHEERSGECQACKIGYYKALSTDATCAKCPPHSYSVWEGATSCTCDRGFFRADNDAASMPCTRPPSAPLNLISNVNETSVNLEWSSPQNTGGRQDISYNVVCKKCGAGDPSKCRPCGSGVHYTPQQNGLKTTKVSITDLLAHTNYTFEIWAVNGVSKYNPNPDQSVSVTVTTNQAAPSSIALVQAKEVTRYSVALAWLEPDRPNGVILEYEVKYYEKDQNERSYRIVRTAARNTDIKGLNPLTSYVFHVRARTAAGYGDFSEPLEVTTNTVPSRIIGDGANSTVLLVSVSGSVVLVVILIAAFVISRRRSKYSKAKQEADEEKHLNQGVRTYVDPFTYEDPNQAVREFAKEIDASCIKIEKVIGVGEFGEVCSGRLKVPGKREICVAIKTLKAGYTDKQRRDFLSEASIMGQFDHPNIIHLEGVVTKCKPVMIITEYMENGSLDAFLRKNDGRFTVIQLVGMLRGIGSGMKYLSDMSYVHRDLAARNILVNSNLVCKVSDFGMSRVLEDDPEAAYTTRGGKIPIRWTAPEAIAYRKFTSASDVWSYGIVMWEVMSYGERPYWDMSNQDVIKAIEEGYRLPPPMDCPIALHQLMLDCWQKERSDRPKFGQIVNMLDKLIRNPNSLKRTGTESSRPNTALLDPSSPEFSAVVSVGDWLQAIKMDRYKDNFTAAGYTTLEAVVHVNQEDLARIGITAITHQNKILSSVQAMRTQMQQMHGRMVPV

`CC(C)[C@H](CO)Nc1nc(Nc2cc(N)cc(Cl)c2)c2ncn(C(C)C)c2n1`: the residual activity in experiment [1] worked out at 52%; in experiment [2], 63%; in experiment [3], 86%; in experiment [4], 23%; in experiment [5] it was 93%; in [6], 59%. Also, the residual activity is 92% in [7]; 7% in experiment [8]; 92% (inactive) in [9]; 116% in experiment [10]; 57% in [11]; 6% in [12]. The values for the residual activity in experiment [13] and in experiment [14] were 84% and 42%, respectively.

As to `Oc1cccc(-c2nc(N3CCOCC3)c3oc4ncccc4c3n2)c1`, the residual activity in [3] was 98%; in [4] it was 124%; in [15], 95%; in [9], 116% (inactive); in experiment [10] it was 123%; in [14], 144%.

The values above are taken from ChEMBL document CHEMBL2218924, “A broad activity screen in support of a chemogenomic map for kinase signalling research and drug discovery” (Biochem J, 2013).
